Screens from PubChem.
Hits are enriched below; roughly 1.6% of the tested compounds scored in any of these assays.
B2AR ag: activates human beta-2 adrenergic receptor causing internalization; P07550; response, % (test concentration not listed); 340,000 tested, 0.43% active; Am2.2-beta2AR cells, FAP receptor internalization, flow cytometry;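 active = response above a set limit, near 3 SD of response in nonfluorescent compounds, cut at about 42% in these data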
Target sequence (P07550 whole entry, looked up): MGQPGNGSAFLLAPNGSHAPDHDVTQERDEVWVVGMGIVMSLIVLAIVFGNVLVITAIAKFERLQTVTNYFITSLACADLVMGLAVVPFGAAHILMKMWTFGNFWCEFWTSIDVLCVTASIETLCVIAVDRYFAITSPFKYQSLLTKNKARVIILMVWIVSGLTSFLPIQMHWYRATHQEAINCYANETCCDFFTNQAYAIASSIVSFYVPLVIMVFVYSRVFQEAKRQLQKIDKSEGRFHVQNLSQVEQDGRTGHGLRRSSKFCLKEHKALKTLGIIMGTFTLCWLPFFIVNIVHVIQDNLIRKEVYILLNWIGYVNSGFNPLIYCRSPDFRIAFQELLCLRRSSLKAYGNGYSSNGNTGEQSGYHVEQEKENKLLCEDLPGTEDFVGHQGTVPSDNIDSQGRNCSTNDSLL
A1 inh: inhibitors of the anti-apoptotic protein A1, read as caspase activation; MEF A1-2A-BIM cells, Caspase-Glo 3/7 luminescence, 3 h; percent of clofoctol response, vehicle zero; caspase activation, % (concentration not given with the values); 330,000 tested, 0.066% active;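 active = over half of replicate activation scores above 10%, or exactly half above 10 with the replicate mean above 10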
Dyrk1A ADPGlo: blocks rat Dyrk1A kinase activity. ADP-Glo luminescence, NFATc1 peptide. 310,000 tested, 0.43% active. inhibition, % at 12.5 µM. AID 504441. Q63470; in the data active = inhibition above about 50%
dFosB activator: mouse delta FosB homodimer activation. 340,000 tested, 0.99% active. P13346. activation, % at 25 µM. purified delta FosB, TAMRA-CDK5 oligo fluorescence polarization; percent of positive-control signal above neutral wells;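 active = mean activation above about 17%, with every replicate also reaching it, limit read from the data, passing the limit was not always enough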
ADP-Glo artifact: ADP-Glo luciferase interference, Dyrk1A counter-screen; shares compounds with Dyrk1A ADPGlo; ADP-Glo luciferase artifact assay, no Dyrk1A, luminescence; AC50, µM (titrated, usually from 12 µM); 1,300 tested, under 10 active; AID 588348;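 active = fitted half-maximal dose AC50 no more than ten times the top valid tested dose, with luminescence dropping as dose rises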
Numbers stand for hits; 0 = inactive; - = no result given; ! = not active in a repeat.

SMILES | B2AR ag | A1 inh | Dyrk1A ADPGlo | dFosB activator | ADP-Glo artifact
Cc1cc(C)c(C)c(S(=O)(=O)NCCN2CCOCC2)c1C | 0 | 0 | - | 0 | -
COc1cc2c(C#N)c(N3CCCC3)nc(N)c2c(N)n1 | 0 | 0 | 53! | 0 | 0
CCn1cc(C(=O)O)c(=O)c2cc(F)c(N3CCN(S(=O)(=O)c4ccc5c(c4)OCCO5)CC3)cc21 | 0 | 0 | - | 0 | -
NC(=O)c1cc2ccc(O)cc2oc1=Nc1ccccc1 | 0 | - | 58.3 | 0 | 0
O=C1OCC/C1=C\c1ccc(O)cc1 | 0 | 0 | 91.6 | 0 | 0
Cc1noc(C)c1C(=O)N(CC(=O)Nc1ccccc1Br)Cc1ccco1 | 0 | 0 | 0 | 0 | -
C=CCOc1ccc(/C=C2\SC(=Nc3cccnc3)NC2=O)cc1 | 0 | 0 | 61 | 0 | 0
CC(=O)Nc1nc2ccc(Br)cc2s1 | 0 | 0 | 71 | 0 | 0
Cc1noc(NS(=O)(=O)c2ccc(NC(=O)c3oc4ccc(Cl)cc4c3C)cc2)c1C | 0 | 0 | 64.3 | 0 | 0
O=C(CSc1ccc(-c2cccnc2)nn1)Nc1ccccc1F | 0 | 0 | 0 | 0 | -
CNC(=S)N/N=C/c1ccc(-c2cccc(C(=O)O)c2)o1 | 0 | 0 | 62 | 0 | 0
COc1cccc(CNC(=O)COC(=O)c2ccc(Cl)s2)c1 | 0 | 0 | - | 0 | -
Fc1ccccc1-c1nc(NCc2ccco2)c2ccccc2n1 | 0 | 0 | 0 | 0 | -
CN(C)S(=O)(=O)c1ccc(NC(=O)c2cc3ccccc3o2)cc1 | 0 | 0 | 75.5 | 0 | 0
O=[N+]([O-])c1ccccc1-c1cc(-c2ccccc2O)n[nH]1 | 0 | 0 | 50.9 | 0 | 0
Cc1ccsc1/C=N/NC(=O)c1nnn(-c2nonc2N)c1-c1ccc2c(c1)OCO2 | 0 | 0 | 0 | 0 | -
COc1ccc(-c2nn(-c3ccccc3)cc2/C=N/O)cc1OC | 0 | 0 | 0 | 0 | -
COc1ccc2c(C#N)c3ccccn3c2c1 | 0 | 0 | 72 | 0 | 0
CCCn1nc(C(=O)NCC2COc3ccccc3O2)c2ccccc2c1=O (stereo not drawn) | 0 | 0 | 0 | 0 | -
CCCSc1nc2c(cnn2-c2ccccc2)c(=O)[nH]1 | 0 | 0 | 0 | 0 | -
O=C(O)c1ccc(CSc2nnc(-c3ccc(Cl)cc3)o2)cc1 | 0 | 0 | 0 | 0 | -
Brc1ccccc1C1=Nn2c(nnc2-c2ccccc2)SC1 | 0 | 0 | 73 | 0 | 0
COc1ccc2c(c1)CCc1c-2n[nH]c1C(=O)O | 0 | 0 | 59 | 0 | 0
O=C(Cc1c[nH]c2ccccc12)N1CCN(S(=O)(=O)c2cccc(Cl)c2Cl)CC1 | 0 | 0 | 0 | 0 | -
O=C(O)c1cc2ccccc2c2cc(Br)ccc12 | 0 | 0 | 69 | 0 | 0
SMILES | B2AR ag | A1 inh | Dyrk1A ADPGlo | dFosB activator | ADP-Glo artifact
O=C(COC(=O)c1cccc([N+](=O)[O-])c1)c1ccc2c(c1)OCO2 | - | 0 | - | - | -
CSc1ccc(-c2sc(Nc3ccccc3)n[n+]2-c2ccccc2)cc1 | 0 | 0 | 0 | 0 | -
O=C(CCCNC(=O)c1ccc(Cl)cc1)OCc1cccc(Br)c1 | 0 | 0 | 0 | 0 | -
COc1ccc(-n2nc(C(=O)Nc3ccc4c(c3)OCO4)c3ccccc3c2=O)c(OC)c1 | 0 | 0 | 0 | 0 | -
COCCNC(=S)Nc1cc2oc3ccccc3c2cc1OC | 0 | 0 | - | 0 | -
O=C(CC(SCCO)c1ccc2c(c1)OCO2)c1ccco1 (stereo not drawn) | 0 | 0 | 84 | 0 | 0
COc1ccc2c(C#CCCO)c(-c3ccc(S(C)(=O)=O)cc3)sc2c1 | 0 | 0 | 56.4 | 0 | 0
Oc1ccc(/C=N/n2c(COc3ccccc3)n[nH]c2=S)c(O)c1 | 0 | 0 | 67 | 0 | 0
CCN(CC)C(=O)Oc1ccc2c(c1)O/C(=C\c1ccco1)C2=O | 0 | 0 | 53 | 0 | 0
Cn1cc(CN2CCC(n3nccc3NC(=O)C3CCCC3)CC2)cn1 | 0 | 0 | 0 | 0 | -
Fc1ccccc1-c1nc(-c2ccc(-c3nn[nH]n3)cc2)no1 | 0 | 0 | 58.6 | 0 | 0
C[N+](C)(CCOc1ccccc1)Cc1ccccc1 | 0 | - | 69 | 0 | 0
COc1ccc2cc3cc(C(=O)NCC4CCCO4)oc3nc2c1 (stereo not drawn) | 0 | 0 | 54.4 | 0 | 0
CN1CCN(CCNC(=O)c2cc3c(=O)n(C)c4ccccc4c3n2C)CC1 | 0 | 0 | 57 | 0 | 0
COc1cc(/C=C2/SC(=O)NC2=O)ccc1Oc1ccc([N+](=O)[O-])cc1[N+](=O)[O-] | 0 | 0 | 80 | 0 | 0
CCCCCCCCCCCCCCCC[N+](C)(C)CCN(Cc1ccc(OC)cc1)c1ncccn1 | 0 | 0 | 63 | 0 | 0
O=C(NCc1cc(C(F)(F)F)ccc1Cl)c1cccc2c1C(=O)c1ccc(-c3ccc(OC(F)(F)F)cc3)cc1S2(=O)=O | - | 0 | - | - | -
Cc1cccc(-n2nc3c(c2NC(=O)CCC2CCCCC2)CS(=O)C3)c1C (stereo not drawn) | 0 | 0 | 55 | 0 | 0
O=C1/C(=C/c2ccc(O)c(O)c2)Oc2cc(O)ccc21 | 0 | 0 | 68 | 0 | 0
S=c1nc2ccccc2c2nc(-c3ccccc3Cl)[nH]n12 | 0 | 0 | 0 | 0 | -
CCC(C)[C@H](NC(=O)[C@@H]1CSC2c3ccccc3C(=O)N21)C(=O)N1CCCCC1 (stereo partly drawn) | 0 | 0 | 0 | 0 | -
NC(=O)c1cc2ccccc2oc1=NCc1ccccc1 | 0 | 0 | 68.4 | 0 | 0
COC(=O)c1nn(-c2ccc3c(c2)OCO3)cc1O | 0 | 0 | 69 | 0 | 0
CSc1ccccc1OCc1cc(C(=O)NCCn2ccnc2C)no1 | 0 | 0 | 0 | 0 | -
CN(C)CCNC(=O)c1cc2c(=O)n(C)c3ccccc3c2n1C | 0 | 0 | 53 | 0 | 0
SMILES | B2AR ag | A1 inh | Dyrk1A ADPGlo | dFosB activator | ADP-Glo artifact
CCOc1ccccc1C(=O)Nc1ccccc1C(N)=O | 0 | 0 | 56 | 0 | 0
COC(=O)c1cccc2c1-c1ccccc1/C2=N/O | 0 | 0 | 57.5 | 0 | 0
C=CC(C)(C)c1c2occc2c(O)c2ccc(=O)oc12 | 0 | - | 0 | 0 | -
Cc1ccc2oc(=O)c3cnn(CC(=O)NC4CCCCC4C)c3c2c1 (stereo not drawn) | 0 | 0 | 61 | 0 | 0
Nc1nc(N)nc(-c2ccc(Cl)cc2)n1 | 0 | 0 | 62 | 0 | 0
O=C(COc1cccc2cccnc12)N/N=C/c1ccccc1O | 0 | 0 | 0 | 0 | -
COc1ccc(N2CC(C(=O)Nc3cccc(OC(C)C)c3)CC2=O)cc1 (stereo not drawn) | 0 | 0 | 0 | 0 | -
CC(=NCc1cccnc1)C1=C(O)c2ccccc2C1=O | 0 | 0 | 51.2 | 0 | 0
O=C1c2ccccc2C(=O)c2[nH]cnc21 | 0 | 0 | 56.5 | 0 | 0
CC(=O)Oc1c(Cl)cc(N(C(C)=O)S(=O)(=O)c2ccccc2)c2ccccc12 | 0 | 0 | - | - | -
COc1cc2c(ccc3cc(OC)c(OC)c(O)c32)cc1O | 0 | 0 | 93.6 | 0 | 0
CC(C)CC(=O)Nc1ccc(C(=O)COC(=O)CN2C(=O)NC3(CCCCC3C)C2=O)cc1 (stereo not drawn) | 0 | - | 0 | 0 | -
C=CC(C)(C)c1c(O)c(CC=C(C)C)c(O)c2c(=O)c3ccc(O)c(O)c3oc12 | 0 | 0 | 98.6 | 0 | 0
